NOD2-RIPK2 inh: NOD2-RIPK2 protein interaction inhibition; inhibition, % at 4.98 µM; CHO BLA complementation NOD2-RIPK2, CCF4 ratio; AID 624267; O43353; hit rate 0.38% among 360,000; in the data active = inhibition above about 21%;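 note: 0% = vehicle only and 100% = reference blocker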
Target sequence (O43353 whole entry, looked up): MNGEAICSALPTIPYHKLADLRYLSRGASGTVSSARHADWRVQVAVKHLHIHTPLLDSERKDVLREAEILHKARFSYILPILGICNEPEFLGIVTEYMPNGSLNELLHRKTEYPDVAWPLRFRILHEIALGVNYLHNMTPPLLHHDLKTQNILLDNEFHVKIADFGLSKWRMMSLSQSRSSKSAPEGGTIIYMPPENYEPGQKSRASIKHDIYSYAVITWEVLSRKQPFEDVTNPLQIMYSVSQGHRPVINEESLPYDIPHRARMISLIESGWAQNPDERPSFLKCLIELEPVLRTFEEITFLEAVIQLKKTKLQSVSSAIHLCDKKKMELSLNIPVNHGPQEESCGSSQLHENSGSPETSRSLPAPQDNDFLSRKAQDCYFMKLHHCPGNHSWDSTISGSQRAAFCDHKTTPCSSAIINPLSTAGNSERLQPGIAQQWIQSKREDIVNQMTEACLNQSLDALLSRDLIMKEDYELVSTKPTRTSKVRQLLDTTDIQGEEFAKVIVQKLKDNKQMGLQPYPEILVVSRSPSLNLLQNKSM
Granule exo inh: lytic granule exocytosis inhibition; AID 651702; hit rate 0.66% among 360,000; TALL-104 LAMP-1 surface exposure, flow cytometry; cells stimulated with thapsigargin and PMA; inhibition, % at 10 µM;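 active = inhibition above about 55%, limit read from the data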
ABHD5 PLIN5 PPI: blocks binding of human ABHD5 to perilipin-5; Q00G26+Q8WTS1; Split G. princeps luciferase complementation, luminescence, 4 h; inhibition, % at 4 µM; hit rate 0.78% among 360,000; AID 602281;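 active = inhibition above the mean inhibition across every tested compound plus 3 SD, cut at about 22% in these data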;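 note: 0% = DMSO only wells and the 100% control is not disclosed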
PRMT1 FP inh: inhibitors of human PRMT1. Q99873. recombinant PRMT1, activity-based probe fluorescence polarization. inhibition, % at 2.79 µM. hit rate 1.3% among 370,000. AID 652257;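 active = inhibition above about 21% made by adding two undisclosed values, limit read from the data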
TLR4 MyD88 comp: inhibitors of human TLR4-MyD88 binding. hit rate 0.18% among 200,000. inhibition, % at 8.4 µM. HeLa CL3-4 TLR4/MyD88 BLA complementation, FRET ratio; in the data active = inhibition above about 25%;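 note: 0% = vehicle and 100% = reference inhibitor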
TLR9-MyD88 block: blocks human TLR9 binding to MyD88; inhibition, % at 4.98 µM; CHO BLA complementation TLR9-MyD88, CCF4 FRET ratio; Q9NR96+Q99836; hit rate 0.21% among 340,000;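 active = inhibition above the mean over all tested compounds plus 3 SD, cut at about 21% in these data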;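 note: 0% = DMSO only wells and 100% = clavulanate BLA inhibitor control wells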
PRMT1 confirm: PRMT1 (human) inhibition, FP confirmation. shares compounds with PRMT1 FP inh. recombinant His-PRMT1, activity-based probe fluorescence polarization. inhibition, % at 2.79 µM. hit rate 42% among 3,300;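 active = mean inhibition across replicates above the hit cutoff derived for the earlier primary screen, cut at about 22% in these data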
* hit, by the source's call; / = no result given. This is a sample that favours compounds with a hit; in the whole collection about 2.6% have one here.

SMILES	NOD2-RIPK2 inh	Granule exo inh	ABHD5 PLIN5 PPI	PRMT1 FP inh	TLR4 MyD88 comp	TLR9-MyD88 block	PRMT1 confirm
COc1ccc(-n2c(SCC(=O)N3CCCC3)nnc2-c2ccncc2)cc1	/	/	/	-2	/	/	/
CCOC(=O)c1c(-c2ccco2)csc1NC(=O)COC(=O)c1cnc(C)cn1	10	-8	18	36*	/	-2	4
COCC(C)n1c(C)cc(C(=O)CSc2ccc(NC(C)=O)cc2)c1C (stereo not given)	-5	2	-6	39*	7	-2	20
CN(C(=O)COC(=O)CCC1CCCCC1)c1c(N)n(Cc2ccccc2)c(=O)[nH]c1=O	5	-15	-4	1	/	-1	/
O=C1CCSc2c1ccc1ccccc21	4	-9	1	29*	/	-3	-1
Cc1ccc(-c2nc3ccccn3c2Nc2ccccc2)o1	4	2	4	49*	-2	-6	0
CC(=O)NC1C(=O)N=C(SCC(=O)NCc2ccccc2)NC1=O (stereo not given)	-5	3	-12	40*	1	6	8
C=CCNc1ccc2c(c1)OC[C@H](CC(C)C)NS2(=O)=O	/	/	/	2	/	/	/
CC(=O)Nc1cccc(-c2nc3ccccc3n2C(C(=O)NC(C)(C)C)C2CC2)c1 (stereo not given)	-14	2	8	1	/	/	/
C=CC[C@]1(c2ccccc2)C(=O)N2C[C@H]3CON(C)[C@H]3C[C@H]2c2ccccc21	/	/	/	2	/	/	/
CCn1nc(C)cc1-c1nnc(SCC(=O)Nc2ccccc2)n1CCCOC	3	4	3	2	/	10	/
Cc1ccc(/C=c2\sc3n(c2=O)CN(c2cccc(Br)c2)CN=3)o1	3	1	8	34*	2	0	4
CC(=Nc1ccccc1O)c1sc2ccccc2c1O	-8	1	0	34*	/	0	25*
Cc1cccc(NC(=O)c2ccc(-n3cncn3)c([N+](=O)[O-])c2)c1	-6	-9	1	0	/	-12	/
O=C(O)c1cc(N/N=C/c2ccc(-c3ccc(F)cc3)o2)ccc1Cl	-5	11	-8	34*	/	-5	0
COc1ccc(-c2csc(=NCCO)n2-c2ccccc2)cc1	-16	2	-14	64*	/	5	-2
Cc1cc[n+](-c2[nH]c(=O)sc2/C=N/N=C(\[O-])c2ccccc2)cc1C	-3	-4	-1	62*	-17	0	38*
COC(=O)[C@]12C[C@H](CC(=O)NCC3CCCCC3)C(=O)N(Cc3ccc4c(c3)OCO4)C1=C[C@H](C(C)(C)C)O[C@@H]2C	/	/	/	1	/	/	/
COc1ccc(C(=O)NCC23C=CC(O2)C2C(=O)N(Cc4ccccc4)C(=O)C23)cc1 (stereo not given)	3	41	5	54*	-10	0	7
CC1(OC(=O)CCc2ccccc2)C(=O)C=C2C=C(c3ccc(C#N)cc3)N(Cc3ccco3)C=C2C1=O (stereo not given)	-5	13	2	28*	/	7	10
O=C1CSC(=S)N1/N=C/c1c(F)cccc1F	-5	-19	-6	17	/	3	/
CCOc1ccc(/C=C2\SC(=S)NC2=O)cc1OC	14	1	-1	-2	-2	0	/
COC(=O)[C@]12C[C@H](CC(=O)N3CCCCC3)C(=O)N(Cc3ccc4c(c3)OCO4)C1=C[C@H](C(C)(C)C)O[C@@H]2C	/	/	/	6	/	/	/
O=C1N=c2ccccc2=C1c1sc(=S)n(CC2CCCO2)c1O (stereo not given)	-1	-1	1	0	-9	-3	/
COC(=O)/C(C#N)=C/c1c(N2CCN(c3ccccc3)CC2)nc2c(C)cccn2c1=O	-3	25	9	26*	/	10	-6
SMILES	NOD2-RIPK2 inh	Granule exo inh	ABHD5 PLIN5 PPI	PRMT1 FP inh	TLR4 MyD88 comp	TLR9-MyD88 block	PRMT1 confirm
Nc1nc2ccc(S(=O)(=O)N3CCCCC3)cc2s1	15	5	-9	30*	0	2	73*
O=C(O)c1ccccc1NS(=O)(=O)c1cccc2cccnc12	-8	0	3	0	5	-7	/
COc1ccccc1/C=C/C=C1\Oc2c(ccc(O)c2CN(C)C)C1=O	7	5	21	27*	/	-2	16
Cc1ccccc1NC(=O)OCCCN1C(=O)CCC12CCC(C)CC2 (stereo not given)	/	/	/	2	/	/	/
C=C1c2cccc(O)c2C(O)=C2C(=O)[C@]3(O)C(O)=C(C(N)=O)C(=O)[C@@H](N(C)C)[C@@H]3[C@@H](O)[C@H]12	10	-1	1	52*	-5	-3	26*
O=C(C(=O)N1CCN(S(=O)(=O)c2ccc(C(F)(F)F)cc2)CC1)c1cccc(C(F)(F)F)c1	/	/	/	0	/	/	/
COc1cccc(N2C(=O)c3ccncc3C2=O)c1	0	1	6	4	-1	1	/
O=C(N/N=C/c1sc(=O)[nH]c1-[n+]1ccc2ccccc2c1)c1ccccc1[O-]	2	1	-18	95*	/	-1	3
COC(=O)c1cc2c(c3c4cc(F)ccc4n(S(=O)(=O)c4ccc(C)cc4)c13)C(=O)N(Cc1ccccc1OC)C2	/	/	/	-3	/	/	/
CN(C(=O)c1sc2nc(N3CCOCC3)c3c(c2c1N)CCCC3)c1ccccc1	-4	-2	-2	26*	14	-1	17
O=C(O)c1ccccc1NS(=O)(=O)c1ccc(N/N=C/c2ccc(O)c(O)c2)c([N+](=O)[O-])c1	-10	-2	17	33*	/	-4	40*
CCOC(=O)C1=C(C)N=c2s/c(=C/c3cccc([N+](=O)[O-])c3O)c(=O)n2C1c1cc(OC)c(OC)c(OC)c1 (stereo not given)	-1	-5	-14	44*	/	-12	40*
O=Cc1ccc(O)cc1O	-10	1	0	1	/	-7	/
Cc1ccc(C)c(S(=O)(=O)Nc2ccc3scnc3c2)c1	11	0	-6	35*	-3	4	7
CC1CCCCC12NC(=O)N(CC(=O)N1CCN(S(=O)(=O)/C=C/c3ccccc3)CC1)C2=O (stereo not given)	-4	5	2	4	/	-5	/
C=CCn1c(SCC(=O)OC(C)C)nnc1-c1ccc(C)cc1	/	/	/	40*	/	/	-3
Cc1ccc(C(=O)NC2CCCCN(Cc3cccc(F)c3)C2=O)cc1 (stereo not given)	/	/	/	-1	/	/	/
Cc1noc2ncnc(Sc3ccc(Cl)cc3)c12	0	4	12	3	16	-7	/
CCOc1ccc(-n2ccnc(SCC(=O)Nc3cccc(OC)c3)c2=O)cc1	-3	-8	-5	39*	/	-2	42*
CC(C)c1ccc(N2C(=O)C(Cl)=C(N3CCOCC3)C2=O)cc1	7	-16	-3	1	/	1	/
c1ccc(-c2cc3nc(NCc4ccc5c(c4)OCO5)ccn3n2)cc1	11	-15	3	-3	/	/	/

Screens from PubChem.
